38 molecules from PubChem BioAssay (NCI) can be followed below.

Compounds without any hit were thinned out: in the full panel of roughly 83,000, 20% have a hit.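 Testing used 96-well plates and a 48-hour single-concentration exposure. Example: -40 means 40% of the starting cells died.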 Values without a mark were called inactive. Activity calls are given as the source filed them. The calls were made as follows: active = growth percent below 10; inactive = the rest.

The assay deals with ACHN renal. The experiment in a line: NCI-60 one-dose screen, 48 h (100 = growth as untreated, 0 = no growth, -100 = all killed). To be noted: 10 µM unless noted.
On to `O=C(Nc1nc2ccccc2s1)Nc1ccccc1Cl`, for which the growth was 49.3%. For `Cc1ccc(C(=O)Nc2cc(-n3ccnc3C)cc(C(F)(F)F)c2)cc1C#Cc1cnc2cccnn12` the value was -6.55% (active); for `O=C(c1ccc(O)cc1)C1[C@H](c2ccc(Cl)cc2)[C@@H](c2ccccc2)NC12C(=O)Nc1ccccc12` (stereo partly drawn), 3.11% (active). Regarding `COc1ccc(-c2nc3ccc(-c4nnc(SCC(=O)Nc5ccc(/C(C)=N\O)cc5)o4)cc3[nH]2)cc1`, the growth is 85.9%. For `C[C@H]1[C@@H](CC(=O)N[C@@H](Cc2coc3ccccc23)B(O)O)O[C@@H]2OC3(C)CC[C@H]4[C@H](C)CC[C@@H]1[C@@]24O3` the value was 6.94% (active). For `Cc1cc(C(NC(=O)C2CC3(CC(Nc4cccc5c4C(=O)N(C4CCC(=O)NC4=O)C5=O)C3)C2)c2ccc3c(c2)OC(F)(F)O3)c(O)c2ncccc12` (stereo not drawn) the value was 5.49% (active); for `NC(=O)c1ccc(-c2ccc3ncnc(N4CCc5cc(F)c(Cl)cc54)c3c2)cn1`, 30.3%. Take `CCN1C(=O)N(CC)C2NNC(Sc3c(C(=O)O)c4ccccc4n(CCC(C)C)c3=O)=NC21` (stereo not drawn): the growth was 24%. To `COc1ccc2[nH]c(O)c(N=Nc3nc(-c4ccc(Cl)cc4)cs3)c2c1` belongs -79.1% (active); to `CC[C@]12C=CCN3CC[C@@]4(c5ccc(OC)cc5N(C)[C@H]4[C@@](O)(C(=O)OC)[C@@H]1OC(=O)CCCC[P+](c1ccc(F)cc1)(c1ccc(F)cc1)c1ccc(F)cc1)[C@@H]32`, 103%. To `COc1cccc(/C=C/c2nc3ccccc3c(=O)n2CC(=O)Nc2ccccc2)c1` belongs -15.6% (active); to `O=C(c1ccc(Cl)cc1)C1[C@H](c2ccccc2Cl)[C@@H](c2ccccc2)NC12C(=O)Nc1ccc(Br)cc12` (stereo partly drawn), -69.2% (active); to `O=C(CSc1nnc(-c2ccc(-c3nc4ccc(Cl)cc4[nH]3)cc2)o1)Nc1ccc(Cl)cc1`, -69.3% (active).

For the molecule `N#Cc1c(NC(=O)N2CCOCC2)n(-c2ccc(OC(F)(F)F)cc2)c2cc(F)ccc12`, the growth was 93.2%.

Take `O=C(N/N=C/c1ccc(Cl)o1)c1[nH]c2ccc(Br)cc2c1-c1ccccc1`: the growth was -46% (active).

In the case of `CC1=C(C(=O)OCc2ccccc2)C(c2cccc3ccccc23)n2c(nc3ccccc32)N1` (stereo not drawn), the growth is 41.1%.

With `CC1=NN(C2=NC(=O)C(CC(=O)Nc3ccccc3C(F)(F)F)S2)C(c2ccc(N(C)C)cc2)C1` (stereo not drawn), the growth is 35.8%. Turning to `CN1C(=O)C2(C(C#N)=C(c3ccc(Cl)cc3)Nc3c2c(-c2ccccc2)nn3-c2ccccc2)c2ccccc21` (stereo not drawn), the growth was 89.5%. For `O=[N+]([O-])c1cccc(-c2nnc3c(/C=C/c4ccc(F)cc4)nc4ccccc4n23)c1` the value was 93.8%. To `COC(=O)c1cc(C(C)=O)n2c3ccccc3c3ccccc3c12` belongs 36.4%; to `CCCCCCCOc1ccc(S(=O)(=O)Nc2ccc(C)c(F)c2C(=O)O)cc1`, 101%; to `COc1ccc2[nH]cc(-c3cc4nc(-c5cn(C)c6ncc(Br)cc56)cc(N)n4n3)c2c1`, -97.6% (active). For `COc1ccc2c(c1)N=c1c-2cc2c(O)[nH]c(=S)n2c1=O` the value was 44.9%; for `CC(C)C[C@H](NC(=O)[C@@H]1CCCCCCCCCCC(=O)N[C@@H](CC(=O)N2CCC[C@@H]2C2CCCC2)C(=O)N1)B(O)O`, 3.27% (active). For the molecule `O=C1NC(=S)/C(=C/c2cn(-c3ccccc3)nc2-c2ccccc2)S1`, the growth was 20.1%. To `CN(C)C(=O)c1cc(-c2ccc3ncnc(N4CCc5cc(F)c(Cl)cc54)c3c2)cnc1N` belongs 2.02% (active); to `N#C/C(=C/c1ccc(Cl)cc1)c1nnc(NC(=O)c2ccc(-n3c(=O)[nH]c4ccccc4c3=O)cc2)s1`, 84.3%; to `COc1c(B(O)O)cc(F)cc1-c1nc2c(F)cc3[nH]ncc3c2c2c1CCCC2`, 4.28% (active). With `O=C(CSc1nc2sc3c(c2c(=O)n1-c1ccc(Cl)cc1)CCCC3)NNC(=O)c1ccc(Br)cc1`, the growth was 91.2%. For `CN(C)c1ccc(/C=C/c2n(Cc3ccc4ccccc4c3)c3ccccc3[n+]2Cc2ccc3ccccc3c2)cc1`, the growth is -97.6% (active).

Take `COc1ccc2[nH]c(=O)cc(-n3ncc(C(=O)/C=C/c4cc(OC)c(OC)c(OC)c4)c3C)c2c1`: the growth is -14.9% (active). To `COc1ccc(C(=O)C[n+]2cccc3c4ccccc4ccc32)cc1` belongs 79%; to `CN1CCc2c(sc3ncnc(N/N=C/c4cccc(Cl)c4Cl)c23)C1`, -39.1% (active). `COc1ccc2[nH]c(O)c(N=Nc3nc(-c4ccccc4)cs3)c2c1`: the growth was -16.5% (active). To `COc1ccc(N=Nc2c(N)nn3c(N)c(C#N)c(-c4ccc(F)cc4)nc23)cc1` belongs 53.5%. To `C=CCSc1nnc(-c2ccc(-c3nc4ccccc4[nH]3)cc2)o1` belongs 78.1%; to `Cc1oc(-c2ccccc2)nc1CN[C@@H]1C[C@@H]2C[C@H]([C@H]1C)C2(C)C`, 25.8%; to `COc1ccc(NC2=C(I)C(=O)C(C)=C(C)C2=O)cc1`, 30.4%.
